Shown are actives, neighbours in structure and some others; about 32% of the full set was active somewhere.
PostGolgi ctrl = yeast control strain growth, post-Golgi counter-screen; efflux-deficient yeast background strain, growth absorbance A615, 16 h; inhibition, % at 10 µM; 98,000 tested, 5% active; AID 738
CYP2C19 inh = inhibitors of human CYP2C19 | 96,000 tested, 21% active | CYP2C19 Supersomes, luciferin-H EGE luminescence, 30 min | P33261 | inhibition, % at 5 µM | AID 778;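 active means CYP2C19 inhibition above a set limit at 5 µM in the primary screen, cut at about 50% in these data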;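 further: plate controls were negative control wells for no effect and 2.5 mM tranylcypromine positive control for full effect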
CYP2C19 activ = activators of human cytochrome P450 2C19; 96,000 tested, under 10 active; activation factor at 5 µM; recombinant CYP2C19, luciferin-H EGE luminescence; hits give high values; 0 = fully inhibited enzyme, 1 = untreated enzyme; P33261;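 active means activation factor of at least 2 at 5 µM in the primary screen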;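 further: 0 = wells with 2.5 mM tranylcypromine and 1 = vehicle-only wells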
CYP2C9 activ = activators of human CYP2C9. 96,000 tested, 1.4% active. recombinant CYP2C9, luciferin-H conversion, luminescence; hits give high values; factor 1 = untreated enzyme, 0 = blocked. activation factor at 5 µM;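 active means activation factor of 2 or more for CYP2C9 at a 5 µM dose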;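 further: 0 = sulfaphenazole-blocked wells and 1 = vehicle-only wells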
Target sequence (P11712 whole entry, looked up): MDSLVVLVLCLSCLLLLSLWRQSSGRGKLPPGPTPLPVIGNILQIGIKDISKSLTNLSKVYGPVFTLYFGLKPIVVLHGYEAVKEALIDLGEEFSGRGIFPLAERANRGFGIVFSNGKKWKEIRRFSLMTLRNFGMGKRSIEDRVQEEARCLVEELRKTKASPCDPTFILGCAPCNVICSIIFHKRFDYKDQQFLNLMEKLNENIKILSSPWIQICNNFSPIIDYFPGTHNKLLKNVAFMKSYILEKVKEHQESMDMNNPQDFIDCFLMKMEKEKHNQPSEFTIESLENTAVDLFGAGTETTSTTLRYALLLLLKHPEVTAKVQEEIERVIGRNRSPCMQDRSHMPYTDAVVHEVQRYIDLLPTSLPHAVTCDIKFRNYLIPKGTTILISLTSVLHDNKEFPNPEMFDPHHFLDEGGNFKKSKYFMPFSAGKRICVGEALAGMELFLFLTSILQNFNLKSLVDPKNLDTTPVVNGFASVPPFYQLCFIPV
PostGolgi yeast = growth inhibition of a yeast mutant, post-Golgi transport screen; inhibition, % at 10 µM; AID 739; 98,000 tested, 0.9% active; post-Golgi transport phenotypic cell assay;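 further: yeast cells grown in 1536-well plates; yeast grown about 18 h at 30C before absorbance read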
CYP2C9 inh = blocks human cytochrome P450 2C9; 96,000 tested, 20% active; CYP2C9 Supersomes, luciferin-H conversion, luminescence; P11712; inhibition, % at 5 µM;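 active means blocking of liver enzyme CYP2C9 beyond about 50% at 5 µM, limit read from the data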
Active calls of the source: *; / = no result given. Unless noted, no stated cut-off is given here; in the data, active means inhibition above about 30%; inactive means the rest.

SMILES	PostGolgi ctrl	CYP2C19 inh	CYP2C19 activ	CYP2C9 activ	PostGolgi yeast	CYP2C9 inh
COc1ccc(-c2cc(C(=O)Nc3ccccc3SC)no2)cc1	-1.8	0.9	1	1.3	1.1	-26.9
COc1ccccc1-n1c(SCC(=O)NC(C)(C)C)nc(O)c(Cc2ccccc2)c1=O	3.0	8.4	0.9	1.1	-7.5	-6.7
O=C(CSc1nccn1-c1ccc(F)cc1)Nc1ccc2c(c1)OCO2	28.2	52.5*	0.5	0.7	-1.7	32.4
CC(=O)Nc1cc(S(=O)(=O)Nc2ccccc2)c(C)cc1C	3.7	20.7	0.8	1.1	2.8	-7.8
Cc1nnc(SCC(=O)N2CCC(C(N)=O)CC2)s1	4.3	/	/	/	13.3	/
c1ccc(CSc2nnc(NC3=NCCCCC3)s2)cc1	24.2	68.3*	0.3	0.6	9.1	36.6
COc1ccc2c(c1)OC13CCCCC1C2C(C(=O)c1ccccc1)C(=O)N3 (stereo not given)	-10.2	15.7	0.8	0.8	-6.4	15.0
COc1ccc(NS(=O)(=O)c2ccc(NS(=O)(=O)c3ccc(C)cc3)cc2)nn1	1.6	-3.0	1	0.3	-7.2	66.1*
CCOC(=O)c1nnn(CC(=O)Nc2cc(Cl)ccc2C)c1C(=O)OCC	14.8	28.2	0.7	0.5	1.0	48.4
O=C(Nc1ccc(F)cc1)N1CCn2c(nc3ccccc32)C1	-7.0	35.2	0.6	0.9	-3.8	9.1
COC(=O)CSc1nnnn1-c1cccc2ccccc12	-1.8	31.0	0.7	3.2*	1.1	-220.7
Cc1ccc(-c2cc3nc(C)cc(NCc4ccco4)n3n2)cc1	33.2*	26.9	0.7	0.6	8.3	36.2
Cc1ccc(CNC(=O)c2ccccc2NS(C)(=O)=O)cc1	18.2	55.3*	0.4	0.5	-8.4	54.3*
Cc1c(C(=O)Nc2cccc(Cl)c2)oc2ccc(S(=O)(=O)N3CCC4(CC3)OCCO4)cc12	17.2	-0.6	1	0.7	-4.5	29.9
COc1ccc(OC)c(S(=O)(=O)Nc2ccc(OCC(=O)O)cc2)c1	10.7	-4.2	1	1	-0.2	2.4
N#C/C=C1/NC(=O)c2ccccc2S1	0.5	8.6	0.9	0.4	-6.9	62.4*
COc1ccc2c(c1)CCc1c(C(=O)N3CCOCC3)noc1-2	-1.4	20.1	0.8	1.1	18.9	-8.7
CC1CCCN(CC(=O)Nc2ccc(S(=O)(=O)N3CCCCCC3)cc2)C1 (stereo not given)	4.9	26.5	0.7	0.4	4.6	62.1*
CCN(CC)c1nc2ccccc2nc1C(C#N)C(=O)NCCCOC (stereo not given)	26.2	55.7*	0.4	0.2	9.3	78.6*
COc1ccccc1N1CCN(C(=O)c2cc(-c3ccc(Cl)cc3)on2)CC1	39.6*	5.4	0.9	0.9	-2.8	14.4
COc1cc(NC(C)C(=O)N2CC(C)OC(C)C2)cc(OC)c1 (stereo not given)	-4.7	-32.3	1.3	1.3	-5.8	-34.7
CNc1nc(C)c(C#N)c(-c2ccccc2)c1C(C)=O	9.4	54.8*	0.5	0.7	19.6	32.8
CCOC(=O)c1cc2c(ccn2C)n1CC(=O)N1CCN(c2ccccc2OC)CC1	-0.9	69.3*	0.3	0.6	32.4*	38.0
COc1ccc(S(=O)(=O)N(CC(=O)NC2CC2)C2CCCCC2)cc1Cl	4.6	59.4*	0.4	0.3	1.3	71.6*
CCOC(=O)C1CCCN(C(=O)Cc2c(C(=O)O)[nH]c3ccccc23)C1 (stereo not given)	4.8	-4.5	1	0.9	1.3	7.1
SMILES	PostGolgi ctrl	CYP2C19 inh	CYP2C19 activ	CYP2C9 activ	PostGolgi yeast	CYP2C9 inh
CCN(CC)c1nc2ccccc2nc1C(C#N)C(=O)NCCc1ccccc1 (stereo not given)	32.9*	12.8	0.9	0.5	1.9	54.2*
CNC(=S)N(Cc1ccc2c(c1)OCO2)C1CC(=O)N(c2ccc(F)cc2)C1=O (stereo not given)	-1.9	91.5*	0.1	0.2	0.0	75.5*
O=C1/C(=C\c2ccc3c(c2)OCO3)CCC/C1=C/c1ccc2c(c1)OCO2	8.8	10.3	0.9	1.2	-7.7	-15.4
Cc1nnc(SCC(=O)Nc2sc3c(c2C(N)=O)CCCC3)[nH]c1=O	10.3	1.4	1	0.3	3.5	68.8*
Cc1occc1C(=O)Nc1ccc2ccccc2c1	52.1*	39.4	0.6	0.7	-3.1	29.5
COc1cc(C)c(C)cc1S(=O)(=O)N1CCCCC1c1cccnc1 (stereo not given)	4.3	81.1*	0.2	0.8	-5.4	23.8
Cn1c(C(=O)N2CCCC(C(=O)NCCCSC3CCCCC3)C2)cc2sccc21 (stereo not given)	14.1	47.3	0.5	0.2	4.2	81.6*
CC(=O)C1=C(C)NC(SCC(=O)c2cc(Cl)ccc2Cl)=C(C#N)C1c1ccco1 (stereo not given)	/	99.5*	0	0	/	100.0*
COc1cc(C(=O)NC(=S)Nc2cccc(-c3cc4ccccc4oc3=O)c2)cc(OC)c1OC	4.2	21.6	0.8	0.3	-1.9	68.3*
Cn1ncc(N=Cc2ccccc2)c1C(=O)Nc1cccc(Cl)c1	14.2	-15.0	1.1	0.4	9.3	55.7*
S=c1[nH]nc(COc2ccc3c(c2)OCO3)n1-c1ccccc1	1.8	45.1	0.5	1	-5.7	-3.2
CC(C)NS(=O)(=O)c1cccc2nsnc12	-5.3	-1.3	1	1.1	-4.3	-10.2
Nc1ccc(CCc2nc3ccccc3o2)cc1	3.8	96.0*	0	0.2	-2.5	75.9*
CCC(NS(=O)(=O)c1c(C)[nH]c(=O)[nH]c1=O)C12CC3CC(CC(C3)C1)C2 (stereo not given)	22.5	-1.7	1	0.8	-2.4	23.4
CCC(C)Nc1nc2c(c(=O)[nH]c(=O)n2C)n1CCC(C)C (stereo not given)	0.5	/	/	/	8.3	/
O=C(CC1NCCNC1=O)Nc1ccc2c(c1)OCO2 (stereo not given)	11.0	6.0	0.9	0.8	-0.6	22.4
COc1cc(/C=C(\C#N)c2nc3ccccc3[nH]2)ccc1Oc1ccc([N+](=O)[O-])cn1	1.7	12.1	0.9	0.6	15.4	37.2
O=c1c2ccccc2cnn1-c1ccc(Cl)cc1	9.0	14.2	0.9	0.9	-1.4	10.3
CCOC(=O)c1cccc(NC(=O)C(NS(=O)(=O)c2ccc3c(c2)CCN3C(C)=O)C(C)C)c1 (stereo not given)	2.4	19.2	0.8	0.3	4.7	67.9*
COc1ccc(NC(=O)Cn2c(=O)n(CC(=O)NCc3ccco3)c(=O)c3ccccc32)cc1OC	2.9	-16.1	1.2	0.9	-0.6	6.8
CC(=O)Nc1ccc(N2CCCC2)cc1	10.1	7.4	0.9	1.2	-4.3	-15.9
N#CC1=C2C=CC=CN2CC1=O	-0.8	-7.4	1.1	0.9	-1.9	10.4
Cc1ccc(C)c(NC(=O)C2CC3c4ccccc4C2c2ccccc23)c1 (stereo not given)	-11.0	23.5	0.8	0.7	-4.8	31.8
O=C(c1ccc(Cl)cc1)c1oc2ccccc2c1CS(=O)(=O)c1ccccc1	31.4*	40.2	0.6	0.6	2.3	41.5
